Assay [1] in a line: Primary qHTS for inhibitors of nuclear receptor binding SET domain protein 2 (NSD2) in an isogenic RCH-ACV NSD2 p.E1099K mutant (9B) (AID 1645876).
Assay [2] can be described thus: Primary qHTS for inhibitors of nuclear receptor binding SET domain protein 2 (NSD2) in an RCH-ACV wild type WT cells (2C) (AID 1645877). Background: Quantitative high-throughput screening tests each substance at several concentrations.

Results filed as inconclusive are left out. A number with no mark means an inactive call. Calls of active or inactive are those of the source. Calls come from the whole dose curve; as a rule, active = well fitted curve in the direction sought with a large enough effect; inconclusive = small, poorly fitted or top-dose-only effect, or another doubt; inactive = no such curve, though single readings can be large; an effect the other way counts as inactive or inconclusive.
% is set by controls: 0 for no effect and ±100 for the full control effect.
Note: nearly all actives have a fitted effect of over 70% in size.

Consider `C=C[C@H]1[C@H](O[C@@H]2O[C@H](CO[C@@H]3OC[C@](O)(CO)[C@H]3O)[C@@H](O)[C@H](O)[C@H]2O)OC=C2C(=O)OCC[C@H]21`, for which the Potency result in assay [1] and in assay [2] was “inactive” in each case.
In the case of `CC1(C)CC2C3=CCC4C5(C)CCC(OC6OC(C(=O)O)C(O)C(O)C6OC6OC(CO)C(O)C(O)C6OC6OC(CO)C(O)C(O)C6O)C(C)(CO)C5CCC4(C)C3(C)CCC2(C)C(OC2OCC(O)C(OC3OC(CO)C(O)C(O)C3O)C2O)C1O` (configuration not stated), the activity change, negative = viability loss in assay [1] was -1.65% [at 9.23 µM]. In assay [2], the activity change, negative = cell killing is -4.93% [at 9.23 µM].
For the molecule `C[C@]12CC[C@@H]3c4ccc(O[C@@H]5O[C@H](C(=O)O)[C@@H](O)[C@H](O)[C@H]5O)cc4CC[C@H]3[C@@H]1CCC2=O`, the Potency entry in assay [1] and in assay [2] was “inactive” each time.
Regarding `CC(CCC1(O)OC2CC3C4CCC5CC(O[C@@H]6O[C@H](CO)[C@@H](O)[C@H](O)[C@H]6O[C@@H]6OC[C@@H](O)[C@H](O)[C@H]6O)C(O)CC5(C)C4CCC3(C)C2C1C)CO[C@@H]1O[C@H](CO)[C@@H](O)[C@H](O)[C@H]1O` (some centres not stated), the outcome in assay [1] and in assay [2] was “inactive [at 9.23 µM]” throughout.
With `CC(C)=CC/C=C(/C)[C@H]1CC[C@]2(C)[C@@H]1[C@H](O)CC1[C@@]3(C)CC[C@H](O)C(C)(C)[C@@H]3[C@@H](O[C@@H]3O[C@H](CO)[C@@H](O)[C@H](O)[C@H]3O[C@@H]3O[C@@H](C)[C@H](O)[C@@H](O)[C@H]3O)C[C@]12C` (some centres not stated), the Potency entry in assay [1] and in assay [2] was “inactive” throughout.
With `C[C@]1(OC(=O)/C=C/c2ccccc2)C[C@H](O)[C@]2(O)C=CO[C@@H](O[C@@H]3O[C@H](CO)[C@@H](O)[C@H](O)[C@H]3O)C12` (some centres not stated), the Potency entry in assay [1] and in assay [2] was “inactive” throughout.

The values above are taken from PubChem BioAssay (NCATS).
